Source: PubChem BioAssay AID485341 (National Center for Advancing Translational Sciences (NCATS), 2010)
About 1,700 (0.52%) of roughly 330,000 compounds were called active. What follows is part of a selection rich in actives, with near analogues and random picks from the rest. A number with no mark means an inactive call. The call rests on the fitted dose curve; in most records, active means well fitted inhibition curve with a large enough effect; inconclusive means small, poorly fitted or top-dose-only effect; inactive means no such curve, though single readings can be large or run the other way.

target: Beta-lactamase (Escherichia coli (strain K12)) (UniProt P00811); assay: qHTS Inhibitors of AmpC Beta-Lactamase (assay without detergent); settings: AmpC nitrocefin hydrolysis, absorbance 480 nm, 0.0001% Triton; series mostly up to 57.1 µM; activity change, negative = inhibition: at the top concentration; further: nearly all actives have a fitted effect of over 20% in size
Sequence (P00811 whole entry, looked up): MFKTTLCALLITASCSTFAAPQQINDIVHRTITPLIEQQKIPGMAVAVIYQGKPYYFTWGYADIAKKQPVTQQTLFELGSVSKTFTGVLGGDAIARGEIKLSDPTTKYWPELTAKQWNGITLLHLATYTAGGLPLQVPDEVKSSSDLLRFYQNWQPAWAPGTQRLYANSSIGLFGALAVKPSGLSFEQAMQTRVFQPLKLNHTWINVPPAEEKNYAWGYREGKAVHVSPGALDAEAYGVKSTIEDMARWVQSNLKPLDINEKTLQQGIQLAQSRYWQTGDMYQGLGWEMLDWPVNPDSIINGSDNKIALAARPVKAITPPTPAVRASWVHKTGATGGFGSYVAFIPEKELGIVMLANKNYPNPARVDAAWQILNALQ
Experimental: NIH Molecular Libraries Probe Production Network [MLPCN] NIH Chemical Genomics Center [NCGC] Assay Provider: Professor Brian Shoichet, UCSF Assay Overview: This aggregation profiling approach exploits the sensitivity of aggregate formation to detergent. Inhibition of b-lactamase is measured in the presence and absence of 0.01% Triton X-100. This particular assay had the prescence of 0.01% Triton X-100. See Pubchem assay "Promiscuous and Specific Inhibitors of AmpC Beta-Lactamase (assay without detergent)" for related screen. Compounds that inhibit only in the absence of detergent are considered likely promiscuous aggregators. A screen of 1,030 compounds was performed in Brian Shoichet's lab in 96-well format. AmpC activity was measured by following the absorbance at 480 nm. Nitrocefin is a chromogenic substrate: while nitrocefin is yellow (lmax 390 nm), the product of its hydrolysis is red (lmax 486 nm, 17,000 M-1). AmpC beta lactamase was provided by Shoichet Lab, UCSF.
Buffer: 20 mM phosphate buffer, pH 7.0 Triton X-100: No Detergent screen: 0.0001%, Detergent screen: 0.01%. Reagents/Controls: Buffer in columns 3 and 4 as negative control (no enzyme). 5.3 nM AmpC in columns 1, 2, 5-48. Titration of UCSF compound 9 control (from 10 mM, then 1:2) pin-transferred to column 2. Column 1 is neutral (100% activity). Assay Steps: Six uL of reagents were dispensed to 1536-well Greiner black clear bottom plates. Compounds and controls (23 nL) were transferred via Kalypsys PinTool. The plates were incubated for 15 min at room temperature, and then 2 uL of 800 uM solution of nitrocefin was added to start the reaction. The plates were immediately transferred to and read every 20 seconds for 4 min on ViewLux (Perkin-Elmer) High-throughput CCD imager using 480 nm absorbance protocol. During dispense, reagent bottles were kept submerged into 4 deg C water bath. Keywords: NIH Roadmap, MLSCN, MLI, MLSMR, qHTS, NCGC, AmpC Beta-Lactamase, Aggregation
Potency means the concentration at half of the fitted maximal effect.

Compared with `CCOC(=O)c1sc(NC(=O)CSc2n[nH]c(CC)n2)nc1C`, `CCOC(=O)C1CCCN(C(=O)CSc2nnc3nc(C)cc(C)n23)C1` (stereo unspecified) is higher in “activity change, negative = inhibition” value: -18.1% for the first, 122% for the second.

First: O=C(CSc1nc(O)c(Cc2ccccc2)c(=O)[nH]1)Nc1nc2c(s1)CCCC2
Second: O=C(CSc1nc2ccccc2c(=O)[nH]1)Nc1nc(-c2ccc(Br)cc2)cs1
The “activity change, negative = inhibition” value of the first is lower: -39.3% for the first, -21.7% for the second.

First: O=C(O)CCN=C1CCc2ccccc2N1
Second: Cc1nc(N2CCCC2C(=O)O)c2oc3ccccc3c2n1 (stereo unspecified)
The “activity change, negative = inhibition” value of the first is lower: -16.2% for the first, -11.1% for the second.

First: Cc1ccc(C)c(NC(=O)CSc2nnc(Cc3cccn3C)n2-c2ccc(F)cc2)c1
Second: COC(=O)c1ccc(NC(=O)CSc2nnc(Cc3cccn3C)n2-c2ccc(F)cc2)cc1
The “activity change, negative = inhibition” value of the first is lower: 80.5% for the first, 144% for the second.

First: O=C(CN1CCCC1)Nc1sc2c(c1C(=O)Nc1ccccc1)CCCC2
Second: Cc1ccc(NC(=O)CCCNC(=O)c2ccc(Cl)cc2)cc1S(=O)(=O)N1CCCCC1
The “activity change, negative = inhibition” value of the first is higher: 10.1% for the first, -9.32% for the second.

Going from `Cc1cc2ncn(CCCCOc3ccccc3)c2cc1C` to `CCC(=O)N(Cc1ccccc1)c1ccccn1`, the “activity change, negative = inhibition” value falls from 38.5% to -9.04%.

Going from `CC(=O)Nc1cccc(C(=O)OCC(=O)Nc2nnc(-c3ccccc3)o2)c1` to `COc1ccccc1C(=O)NCC(=O)OCC(=O)Nc1nnc(-c2ccccc2)o1`, the “activity change, negative = inhibition” value rises from -23.2% to -23.1%.

Compared with `CCn1nnc(NC(=O)c2c(OC)cccc2OC)n1`, `Cc1cc(NC(=O)COn2nnc3ccccc32)no1` is lower in “activity change, negative = inhibition” value: -5.33% for the first, -10.9% for the second.

First: CCN(C(=O)COC(=O)C1CCN(S(=O)(=O)c2ccc(C)c(C)c2)CC1)C1CCS(=O)(=O)C1 (stereo unspecified)
Second: CCOC(=O)c1ccc(NC(=O)CS(=O)(=O)c2cn(CC)c3ccccc23)cc1
The “activity change, negative = inhibition” value of the first is higher: 114% for the first, -17.8% for the second.

Going from `CC(=O)NCc1ccc(-c2csc(NC(=O)CCCc3nc4ccccc4c(=O)[nH]3)n2)cc1` to `COc1cccc(N(CC(=O)NCc2ccccc2)C(=O)CCC(=O)Nc2nccs2)c1`, the “activity change, negative = inhibition” value falls from -1.05% to -5.9%.

Compared with `O=c1cc(CO)oc(C(Nc2cccc(C(F)(F)F)c2)c2ccccn2)c1O` (stereo unspecified), `CC(C)(C)C(=O)N(Cc1ccccc1)c1ccccn1` is lower in “activity change, negative = inhibition” value: -7.84% for the first, -13.5% for the second.

Going from `O=C(O)CN1c2cccc3cccc(c23)S1(=O)=O` to `COc1ccc(C(=O)O)cc1S(=O)(=O)NCc1cccnc1`, the “activity change, negative = inhibition” value rises from -20.4% to -9.22%.

Going from `CC1=C[C@H]2Cc3cc(C)cc(C)c3S(=O)(=O)[C@@H]2C=C1` to `Cc1ccc(C(=O)NNC(=O)c2ccc3c(c2)OCCO3)cc1`, the “activity change, negative = inhibition” value rises from -29.6% to -13.1%.

First: Cn1nccc1/C=N\NC(=O)c1ccc(Cl)cc1
Second: Cc1ccc(C(=O)NNc2ncnc3ccccc23)cc1
The “activity change, negative = inhibition” value of the first is higher: -18.8% for the first, -20.7% for the second.

Going from `CC1(C)C2CC=C(/C=N/NC(=O)C3CC3)C1C2` (stereo unspecified) to `COC(=O)CCC(=O)N1CCCC(CO)(Cc2ccccc2)C1` (stereo unspecified), the “activity change, negative = inhibition” value rises from -16.2% to -7.35%.

First: Cc1c(C(=O)N(C)CCc2cnn(C)c2)oc2c(F)cccc12
Second: COc1ccc(COC(=O)c2n[nH]c3ccccc23)cc1F
The “activity change, negative = inhibition” value of the first is higher: 17.1% for the first, -30.2% for the second.

Compared with `CN(C)S(=O)(=O)c1ccc(NC(=O)COC(=O)c2n[nH]c3ccccc23)cc1`, `CCC(C)NC(=O)c1ccccc1NC(=O)c1ccccc1N(C)S(C)(=O)=O` (stereo unspecified) is higher in “activity change, negative = inhibition” value: -36.1% for the first, -6.03% for the second.

Going from `COC(=O)c1ccc(CSc2nnc(NC(C)C)s2)cc1` to `O=C(Cc1cccs1)Nc1nnc(SCc2ccc(F)cc2)s1`, the “activity change, negative = inhibition” value falls from -22.8% to -23.8%.

First: COc1cc(OC)cc(C(=O)NNC(=O)CNC(=O)c2ccc(Br)o2)c1
Second: CSCC[C@H](NC(=O)N1CCn2c1nc1ccccc12)C(=O)NCc1ccc2c(c1)OCO2
The “activity change, negative = inhibition” value of the first is lower: -17.5% for the first, 85% for the second.

Compared with `CCc1ccc(-n2c(=S)sc3c(=O)n(-c4ccccc4OC)c(=S)[nH]c32)cc1`, `COc1ccc(C)cc1Nc1nc(C)nc2c1oc1ccccc12` is higher in “activity change, negative = inhibition” value: -39% for the first, -2.54% for the second.

For `Cc1ccc(S(=O)(=O)N(Cc2ccccc2)c2ccccn2)cc1[N+](=O)[O-]`, the “activity change, negative = inhibition” value was -57.8%.

In the case of `COc1ccccc1NC(=O)CSc1nnc(Cc2cccn2C)n1-c1ccc(F)cc1`, the Potency is reported as 1.41 µM (active).
With `O=C(COC(=O)c1ccc(Oc2ccccc2)cc1)Nc1nnc(-c2ccccc2)o1` the Potency was 12.6 µM (active).
For `Cc1cc(C)c(-c2csc(NC(=O)CCCc3nc4ccccc4c(=O)[nH]3)n2)c(C)c1`, the Potency was 35.5 µM (active).
In the case of `Cc1cc(NC(=O)CS(=O)(=O)c2cn(C)c3ccccc23)no1`, the Potency is reported as 10 µM (active).
`CC1(C)C2CC=C(/C=N/NC(=O)c3ccc(Cl)cc3)C1C2` (stereo unspecified) was tested, and the Potency was 11.2 µM (active).
In the case of `CCN(CC)S(=O)(=O)c1ccc2nc(COC(=O)c3n[nH]c4ccccc34)[nH]c2c1`, the Potency is reported as 22.4 µM (active).
In the case of `Cc1ccc(C(=O)Oc2coc(CSc3nnc(NC(=O)c4cccs4)s3)cc2=O)cc1C`, the Potency is reported as 7.08 µM (active).
In the case of `Cc1csc2ncc(C(=O)N(Cc3ccccc3)c3ccccn3)c(=O)n12`, the Potency is reported as 5.62 µM (active).
With `Cc1ccc(C(=O)NNC(=O)c2cc3cc4ccccc4nc3s2)cc1` the Potency was 22.4 µM (active).
`Cc1nc(Cl)c2oc3ccccc3c2n1` was tested, and the Potency was 0.158 µM (active).
